The subject of assay [1] is XIP peptide (Xip251-270) binding. Nature of the assay: XIP fragment 251-270 binding compounds – biochemical, small-molecule microarray, fluorescence 635/667 nm, 0.1 µg/mL protein, primary screen (AID 1182). The note with it: fluorescent protein binding, 635 nm, higher = more signal, called active from +8 up or from −8 down.
A further assay concerns XIP peptide (Xip251-270). Nature of the assay: compounds binding XIP fragment 251-270 – biochemical, small-molecule microarray, fluorescence 635/667 nm, 0.5 µg/mL protein, primary screen (AID 1183). Conditions: fluorescence 635 nm, higher = more signal.
The nature of assay [2]: blood-stage malaria parasite viability loss – strain 3D7, DAPI fluorescence, 100 nL, primary screen (AID 1184).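 Further: parasites grown inside human red blood cells in medium with human serum.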 The note with it: P. falciparum 3D7 growth, 3 d, higher = more signal.
Assay [3] addresses Homeobox protein Hox-A13 (Mus musculus) (UniProt Q62424). The assay is described as follows: disruptors of Hoxa13 oligonucleotide interaction – biochemical, fluorescence polarization, labeled oligonucleotide, primary screen (AID 1185). The note with it: Hoxa13:DNA binding, 15 min, higher = more signal, called active from +8 up or from −8 down.
Assay [4] in a line: blockers of DNA damage checkpoint Chk1 activation – imaging, HeLa, hydroxyurea, phospho-Chk1 antibody, percent positive cells, primary screen (AID 1186). The note with it: hydroxyurea-induced phospho-Chk1 immunofluorescence imaging, higher = more signal.
The nature of assay [5]: blockers of DNA damage checkpoint Chk1 activation – imaging, HeLa, hydroxyurea, phospho-Chk1 nuclear intensity, primary screen (AID 1187). Conditions: hydroxyurea-induced phospho-Chk1 immunofluorescence imaging, higher = more signal.

Structures are written as SMILES. Calls of active or inactive are those of the source. Unless noted, how the calls were made is not given here.

Chain of Homeobox protein Hox-A13 (Mus musculus) (Q62424 whole entry, looked up): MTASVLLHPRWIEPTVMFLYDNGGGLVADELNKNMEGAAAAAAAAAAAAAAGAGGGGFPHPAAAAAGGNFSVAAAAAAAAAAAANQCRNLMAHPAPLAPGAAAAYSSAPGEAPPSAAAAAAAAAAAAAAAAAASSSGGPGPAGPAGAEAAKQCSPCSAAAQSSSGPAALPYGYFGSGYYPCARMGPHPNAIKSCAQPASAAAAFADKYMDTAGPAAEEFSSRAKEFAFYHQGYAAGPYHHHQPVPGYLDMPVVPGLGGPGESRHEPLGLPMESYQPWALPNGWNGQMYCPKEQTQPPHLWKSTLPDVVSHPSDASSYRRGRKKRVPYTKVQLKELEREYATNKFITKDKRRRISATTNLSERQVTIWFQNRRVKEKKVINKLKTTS

Take `CCOC(=O)C[C@H]1[C@H](OC(=O)c2ccc(C(=O)c3ccccc3)cc2)[C@@H](NC(=O)Cc2ccc(OC)cc2)c2cc(OCCCO)ccc2N1C(=O)c1ccccc1`: the composite z-score is 0.922 (inactive) in assay [1] and -0.281 in the assay with XIP peptide (Xip251-270). Moreover, the z-score in assay [2] is -0.133; in assay [3] it was -1.88 (inactive); in assay [4] it was 0.72 (inactive); in assay [5], 0.343 (inactive).
As for `COC(=O)C(CC#Cc1ccc2c(c1)[C@]1(C(=O)N2)[C@H](C(=O)N2CCN(c3ncccn3)CC2)[C@H]2C(=O)O[C@H](c3ccccc3)[C@H](c3ccccc3)N2[C@@H]1c1ccc(OCCO)cc1)C(=O)OC`, the composite z-score in assay [1] is 1.22 (inactive); in the assay on XIP peptide (Xip251-270), 0.809. Further, the z-score was -1.97 in assay [2], 1.63 (inactive) in assay [3], -0.162 (inactive) in assay [4] and -0.285 (inactive) in assay [5].
Regarding `COc1cccc(/C=C/C=O)c1`, the composite z-score in assay [1] is 0.421 (inactive); in the assay with XIP peptide (Xip251-270), -0.453. Moreover, the z-score in assay [2] was 1.1; in assay [3], -0.396 (inactive); in assay [4] it was 0.36 (inactive); in assay [5] it was 0.769 (inactive).
In the case of `C[N+](C)(C)CCCCCCNC(=O)[C@H]1C[C@H]2C(=O)N[C@@H](Cc3ccccc3)C(=O)N2[C@H]1c1ccc(O)cc1`, the composite z-score was 0.901 (inactive) in assay [1] and 0.5 in the assay on XIP peptide (Xip251-270). Besides, the z-score in assay [2] is 0.0933; in assay [3], -3.23 (inactive); in assay [4] it was 0.141 (inactive); in assay [5], 0.14 (inactive).
As for `CN1C(=O)C2C=CC(C(O)c3ccccn3)N(N(c3ccccc3)c3ccccc3)C2C1=O` (configuration not stated), the results for the composite z-score (in assay [1]; with XIP peptide (Xip251-270)) were -0.365 (inactive) and 0.891, respectively. The z-score in assay [2] was -0.215; in assay [3], -8.63 (active); in assay [4], 0.46 (inactive); in assay [5], -0.024 (inactive).
For `COC(=O)CCCCCCC(=O)Nc1ccc(NC(=O)CCCC[P+](c2ccccc2)(c2ccccc2)c2ccccc2)cc1`, the composite z-score in assay [1] is -0.369 (inactive); in the assay with XIP peptide (Xip251-270), 0.102. The z-score in assay [2] was -1.46; in assay [3], -1.31 (inactive); in assay [4], -0.917 (inactive); in assay [5], -1.21 (inactive).
Consider `CC(C)(C)OC(=O)CC[C@]1(C(=O)NCC(O)CO)N=C(c2ccc(OCCCO)cc2)O[C@H]1c1ccccc1` (some centres not stated), for which the values for the composite z-score (in assay [1]; with XIP peptide (Xip251-270)) were 0.0294 (inactive) and 0.628, respectively. In addition, the z-score in assay [2] was -1.74; in assay [3], -4.14 (inactive); in assay [4], -0.703 (inactive); in assay [5], -0.886 (inactive).
Regarding `C=C(/C(=C/C[C@H](OC(C)=O)c1ccccc1OCCO)c1cc(C(=O)OC)ccc1OC)C(C)C`, the composite z-score was -0.2 (inactive) in assay [1] and -0.239 with XIP peptide (Xip251-270). The z-score was -2.42 in assay [2], -4.07 (inactive) in assay [3], -0.0815 (inactive) in assay [4] and -0.292 (inactive) in assay [5].
Take `C=CC[C@@]1(C(=O)N2CCOCC2)N=C(c2ccc(OCCCO)cc2)O[C@@H]1c1ccccc1CN=[N+]=[N-]`: the composite z-score in assay [1] was 0.74 (inactive); with XIP peptide (Xip251-270) it was 0.758. The z-score in assay [2] is -2.26; in assay [3], -5.78 (inactive); in assay [4] it was 0.0151 (inactive); in assay [5], 0.349 (inactive).
Consider `O=C(NCCCCCNC(=O)/C(Cc1ccccc1)=N/O)OCc1ccccc1`, for which the results for the composite z-score (in assay [1]; in the assay with XIP peptide (Xip251-270)) were -0.333 (inactive) and 0.132, respectively. The z-score in assay [2] was -1.94; in assay [3], -4.08 (inactive); in assay [4] it was -0.466 (inactive); in assay [5], 0.238 (inactive).
For the compound `CC(C)OC(=O)C=C1C[C@@H](c2ccc(C(F)(F)F)cc2)O[C@@H](c2ccc(C(F)(F)F)cc2)O1`, the composite z-score in assay [1] is 0.416 (inactive); in the assay with XIP peptide (Xip251-270) it was 0.567. The z-score in assay [2] was -0.266; in assay [3] it was -3.22 (inactive); in assay [4], -0.272 (inactive); in assay [5], 0.0075 (inactive).
For the compound `COCCOC(=O)N1C(=O)[C@@]2(c3cc(C#CC4=CCCCC4)ccc31)[C@H](c1ccccc1OCCO)N1[C@H](c3ccccc3)[C@H](c3ccccc3)OC(=O)[C@H]1[C@@H]2C(=O)N1CCCCCCC1`, the composite z-score in assay [1] was 0.549 (inactive); in the assay on XIP peptide (Xip251-270) it was 0.688. In addition, the z-score in assay [2] was -2.05; in assay [3], 4.13 (inactive); in assay [4], 0.234 (inactive); in assay [5], 0.347 (inactive).
Take `C[C@@H]1NC(=O)[C@@]23C(=O)N[C@@H](Cc4ccccc4)C2[C@H](C)[C@@]2(C)O[C@H]2C3/C=C/C/C=C\CNC(=O)[C@@H]2CCCN2C1=O` (some centres not stated): the composite z-score is -0.85 (inactive) in assay [1] and -0.103 in the assay on XIP peptide (Xip251-270). Besides, the z-score in assay [2] was 0.934; in assay [3] it was -3.68 (inactive); in assay [4], -0.0354 (inactive); in assay [5] it was 0.186 (inactive).
Take `COC(=O)[C@@]1(Cc2ccccc2)[C@H]2c3cc(C(=O)N(C)C)n(Cc4c(CO)[nH]cc(C)c4=O)c3C[C@H]2CN1C(=O)c1ccccc1`: the composite z-score in assay [1] was 0.278 (inactive); with XIP peptide (Xip251-270) it was 0.3. Besides, the z-score in assay [2] is -1.16; in assay [3], -5.3 (inactive); in assay [4], -0.0454 (inactive); in assay [5] it was 0.0707 (inactive).
For the compound `C=CC[C@]1(C(=O)NCCN2CCOCC2)N=C(c2ccc(OCCCO)cc2)O[C@H]1c1ccccc1CN=[N+]=[N-]`, the composite z-score in assay [1] was 0.882 (inactive); in the assay with XIP peptide (Xip251-270) it was 0.887. The z-score in assay [2] is -2.29; in assay [3], -4.74 (inactive); in assay [4] it was -0.005 (inactive); in assay [5] it was 0.23 (inactive).
In the case of `C=CCNC(=O)[C@H]1[C@@H]2C(=O)O[C@@H](c3ccccc3)[C@@H](c3ccccc3)N2[C@@H](c2ccc(O)cc2)[C@]12C(=O)Nc1ccc(C#CC3(O)CCCCCC3)cc12`, the figures for the composite z-score (in assay [1]; with XIP peptide (Xip251-270)) were 0.692 (inactive) and 0.466, respectively. Moreover, the z-score was -0.372 in assay [2], -3.96 (inactive) in assay [3], -0.165 (inactive) in assay [4] and -0.244 (inactive) in assay [5].
`C=C(/C(=C/C[C@H](OC(C)=O)c1cccc(OCCO)c1)c1cnc2ccccc2c1)C(C)C`: the composite z-score in assay [1] is -0.328 (inactive); with XIP peptide (Xip251-270), -0.179. The z-score in assay [2] is -1.28; in assay [3], -4.29 (inactive); in assay [4], -0.192 (inactive); in assay [5], -0.139 (inactive).

These data come from PubChem BioAssay.
